# Data as given in PubChem BioAssay AID1508625 (Wald Lab, School of Medicine, Case Western Reserve …, 2021).
# Assay: enhancers of NK cell killing of ovarian tumor cells, primary screen, imaging, OVCAR3, primary NK cells, calcein-AM imaging (AID 1508625);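 further: compound given to NK cells 16 h before adding targets at 1.5 to 1 ratio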
# Settings: OVCAR3 lysis by primary NK cells, at 5 µM; z-score: measured here: robust Z-score, single-point normalisation
Structure (SMILES),"corrected activity, negative = more killing [%]",z-score
CCOP(=S)(OCC)SCC(=O)c1c(O)cc(C)oc1=O,-2.68,-1.01
COc1ccccc1CC(C)NC1CCCc2c1[nH]c1ccc([N+](=O)[O-])cc21 (configuration not stated),2.84,1.24
FC(F)(F)c1ccc(CNCCc2ccc3c(c2)OCO3)cc1,-3.37,-1.07
O=c1cccc2n1C[C@H]1C[C@@H]2CN(Cc2ccccc2F)C1,-2.76,-1.43
O=S1(=O)CC2(N3CCOCC3)CCCCC21 (configuration not stated),-5.53,-1.76
CCC(C)N1CCN(Cc2cccc(Cl)c2)CC1 (configuration not stated),-0.307,-0.137
COc1cccc(CCNCc2ccc(C)cc2C)c1,-4.05,-1.29
CCN(CC)CCCn1c(=S)[nH]c2cc(Cl)ccc2c1=O,-4.51,-1.2
Cc1cnc2cccc[n+]2c1C,0.645,0.254
CCCCCn1c(=O)c(C(=O)Nc2cccc(OC)c2)c(O)c2ccccc21,-0.341,-0.108
O=c1c2ccccc2nc(-c2ccco2)n1-c1ccc(Cl)cc1,-0.835,-0.329
CC(Cc1ccccc1F)NC1CCCc2c1[nH]c1ccc([N+](=O)[O-])cc21 (configuration not stated),-1.36,-0.594
COc1ccc(C2(CN)CCCC2)cc1OC,-1.26,-0.675
Cc1ccc(OCC(=O)N2CCN(C3CCCCC3)CC2)cc1,-3.64,-1.62
CCOC(=O)CN1C(=O)NC2(CCN(C)CC2)C1=O,-3.8,-1.02
CC12CN3CN(C1)CC(C)(C3)C2=NN,-6.15,-2.42
O=[N+]([O-])c1ccccc1CNCCc1cccc(F)c1,-3.35,-1.06
C=CCON=C(CCC)C1C(=O)CC(C)(C)C(C(=O)OC)C1=O (configuration not stated),-4.48,-1.77
O=[N+]([O-])c1ccc(NCCc2ccccc2)c2ncccc12,1.61,0.498
CCOc1cccc(C(O)CNC)c1 (configuration not stated),0.0567,0.0176
CCCC12CN3CCN(CC(C3)C1O)C2 (configuration not stated),0.145,0.0449
